This passage reports outcome and AC50 results from PubChem BioAssay (EPA / NIEHS).

Experiment [1] can be described thus: ATG_NFI_CIS: Attagene CIS-FACTORIAL HepG2 Assay for human Nuclear Factor I (NFI) (AID 2282989). The conditions noted are these: HepG2 cis-regulatory reporter, NFI response element transcription; actives raise or lower the signal. The method in brief:
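Reporter transcription driven by endogenous transcription factors in HepG2 cells; 24 h treatment. Quantitation by labelled RT-PCR fragments on capillary electrophoresis, gain- or loss-of-signal relative to DMSO.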

Experiment [2] addresses Myc proto-oncogene protein (Homo sapiens) (UniProt P01106). As to the kind of experiment: ATG_Myc_CIS: Attagene CIS-FACTORIAL HepG2 Assay for human Myelocytomatosis (Myc) Proto-Oncogene Transcription Factor (AID 2282990). The conditions noted are these: HepG2, Attagene cis-reporter transcription factor activity; actives raise or lower the signal. The method in brief:
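DMSO-normalised, bidirectionally fitted reporter mRNA signal. HepG2 cells transfected with cis reporter constructs, treated 24 h; transcripts detected by RT-PCR, 6-FAM primer extension and CE.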

Experiment [3] is described as follows: ATG_NF_kB_CIS: Attagene CIS-FACTORIAL HepG2 Assay for human Nuclear Factor Kappa B (NF-kB) (AID 2282991). The following applies: HepG2 Attagene cis-factorial NF-kB reporter mRNA; actives raise or lower the signal. The method, boiled down:
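Fluorescence of labelled RT-PCR products separated by capillary electrophoresis gives reporter mRNA levels from transfected HepG2 cells exposed 24 h; values are fitted in both directions relative to DMSO.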

Experiment [4] can be described thus: ATG_NRF2_ARE_CIS: Attagene CIS-FACTORIAL HepG2 Assay for human Nuclear Factor Erythroid 2 Related Factor 2 (NFR2) response to Antioxidant Response Elements (ARE) (AID 2282992). The conditions noted are these: HepG2 Attagene ARE/NRF2 reporter, transcription factor activity; actives raise or lower the signal. The method, boiled down: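 HepG2 cells transiently transfected with multiplexed cis-element reporter constructs, 24 h after chemical dosing; reporter mRNA quantified by RT-PCR, fluorescent primer extension, HpaI digestion and capillary electrophoresis. Bidirectional fit relative to DMSO.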

For experiment [5], the target named is human Peroxisome Proliferator-activated Receptor alpha (PPARa), PPARA (gene 5465) (UniProt Q07869). As to the kind of experiment: ATG_PPARa_TRANS: Attagene TRANS-FACTORIAL HepG2 Assay for human Peroxisome Proliferator-activated Receptor alpha (PPARa) (AID 2283001; active = hit-call score of the fitted dose curve at least 0.9, where 1 is the maximum;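 as to AC50: potency for gain of reporter signal over DMSO so agonist or activator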). The method, boiled down:
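HepG2 cells transiently transfected with multiplexed GAL4-UAS reporter units and chimeric NR-Gal4 constructs were dosed for 24 h. Reporter mRNA was measured by RT-PCR with fluorescent labelling and capillary electrophoresis; gain of signal fitted against DMSO.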

For experiment [6], the target named is human Retinoic Acid Receptor beta (RARb), RARB (gene 5915) (UniProt P10826). As to the kind of experiment: ATG_RARb_TRANS: Attagene TRANS-FACTORIAL HepG2 Assay for human Retinoic Acid Receptor beta (AID 2283004; active = hit-call score of the fitted dose curve at least 0.9, where 1 is the maximum). The method, boiled down: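 Readout is reporter mRNA induction: RNA reverse-transcribed, PCR-amplified, FAM-labelled, HpaI-cut and resolved by capillary electrophoresis. Transiently transfected HepG2 cells carrying exogenous NR–Gal4 chimeras were dosed for 24 h; activity fitted upward relative to DMSO.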
Sequence of human Retinoic Acid Receptor beta (RARb), RARB (gene 5915) (P10826 whole entry, looked up, the tested form may be a part): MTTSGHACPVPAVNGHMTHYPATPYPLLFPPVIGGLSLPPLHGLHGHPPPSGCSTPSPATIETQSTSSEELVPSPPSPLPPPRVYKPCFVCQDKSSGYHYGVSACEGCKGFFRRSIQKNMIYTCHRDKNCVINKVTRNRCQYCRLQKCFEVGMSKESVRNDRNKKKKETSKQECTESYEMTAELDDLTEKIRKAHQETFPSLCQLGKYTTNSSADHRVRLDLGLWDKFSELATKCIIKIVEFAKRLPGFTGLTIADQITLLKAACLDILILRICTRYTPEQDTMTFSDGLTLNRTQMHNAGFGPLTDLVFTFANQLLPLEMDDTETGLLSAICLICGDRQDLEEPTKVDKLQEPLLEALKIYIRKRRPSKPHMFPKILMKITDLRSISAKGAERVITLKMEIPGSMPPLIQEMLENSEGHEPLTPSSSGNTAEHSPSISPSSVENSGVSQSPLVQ

The target in experiment [7] is Nuclear receptor subfamily 1 group I member 2 (Homo sapiens) (UniProt O75469). As to the kind of experiment: ATG_PXR_TRANS: Attagene TRANS-FACTORIAL HepG2 Assay for human Pregnane X Receptor (PXR) (AID 2283008; active = hit-call score of the fitted dose curve at least 0.9, where 1 is the maximum). The method, boiled down: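 HepG2 cells transiently transfected with GAL4-UAS reporter units and PXR-Gal4 chimera, exposed 24 h. Reporter mRNA quantified by RT-PCR, fluorescent labelling, HpaI digestion and capillary electrophoresis; gain of signal vs DMSO.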
Sequence of Nuclear receptor subfamily 1 group I member 2 (Homo sapiens) (O75469 whole entry, looked up, the tested form may be a part): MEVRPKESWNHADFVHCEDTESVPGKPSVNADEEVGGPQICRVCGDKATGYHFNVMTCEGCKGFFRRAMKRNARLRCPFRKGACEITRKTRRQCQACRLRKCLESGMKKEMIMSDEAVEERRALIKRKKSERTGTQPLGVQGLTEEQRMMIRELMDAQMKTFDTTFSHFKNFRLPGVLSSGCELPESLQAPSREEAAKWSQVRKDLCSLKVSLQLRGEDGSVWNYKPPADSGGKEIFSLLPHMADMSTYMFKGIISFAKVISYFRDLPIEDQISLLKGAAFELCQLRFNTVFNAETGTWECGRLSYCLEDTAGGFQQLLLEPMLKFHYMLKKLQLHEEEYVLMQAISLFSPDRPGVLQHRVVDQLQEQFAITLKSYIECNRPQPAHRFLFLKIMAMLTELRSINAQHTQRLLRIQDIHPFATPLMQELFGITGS

Experiment [8] has as its target human Retinoic Acid Receptor gamma (RARg), RARG (gene 5916) (UniProt P13631). As to the kind of experiment: ATG_RARg_TRANS: Attagene TRANS-FACTORIAL HepG2 Assay for human Retinoic Acid Receptor gamma (RARg) (AID 2283009; active = hit-call score of the fitted dose curve at least 0.9, where 1 is the maximum). The method in brief: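 HepG2 cells transiently transfected with multiplexed reporter units expressing chimeric RARg-GAL4 and GAL4-UAS-driven reporters; 24 h compound exposure. Reporter mRNA quantified by RT-PCR with fluorescent labelling and capillary electrophoresis; gain-of-signal fitted relative to DMSO baseline.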

In experiment [9] the target is human RAR-related Orphan Receptor beta (RORb), RORB (gene 6096) (UniProt Q92753). As to the kind of experiment: ATG_RORb_TRANS: Attagene TRANS-FACTORIAL HepG2 Assay for human RAR-related Orphan Receptor beta (RORb) (AID 2283010; active = hit-call score of the fitted dose curve at least 0.9, where 1 is the maximum). The method in brief: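 HepG2 cells were transiently transfected with multiplexed GAL4-UAS reporter units expressing chimeric nuclear receptor–GAL4 proteins, then dosed for 24 h. Reporter mRNA was quantified by RT-PCR with fluorescent labelling and capillary electrophoresis; gain of signal was fitted relative to DMSO.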
Sequence of human RAR-related Orphan Receptor beta (RORb), RORB (gene 6096) (Q92753 whole entry, looked up, the tested form may be a part): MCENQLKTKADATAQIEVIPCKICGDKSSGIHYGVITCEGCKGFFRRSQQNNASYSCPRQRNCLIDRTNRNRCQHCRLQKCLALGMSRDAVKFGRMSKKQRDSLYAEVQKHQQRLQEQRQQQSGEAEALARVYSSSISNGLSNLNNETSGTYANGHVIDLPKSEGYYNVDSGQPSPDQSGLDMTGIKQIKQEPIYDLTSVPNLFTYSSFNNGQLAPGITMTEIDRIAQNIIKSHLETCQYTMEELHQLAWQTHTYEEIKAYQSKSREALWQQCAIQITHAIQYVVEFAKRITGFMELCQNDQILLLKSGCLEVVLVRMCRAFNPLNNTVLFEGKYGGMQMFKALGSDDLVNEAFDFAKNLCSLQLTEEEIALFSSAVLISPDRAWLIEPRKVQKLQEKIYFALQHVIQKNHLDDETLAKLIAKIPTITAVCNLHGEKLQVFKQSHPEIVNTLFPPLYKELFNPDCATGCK

For experiment [10], the target named is Retinoic acid receptor alpha (Homo sapiens) (UniProt P10276). As to the kind of experiment: ATG_RARa_TRANS: Attagene TRANS-FACTORIAL HepG2 Assay for human Retinoic Acid Receptor alpha (RARa) (AID 2283005; active = hit-call score of the fitted dose curve at least 0.9, where 1 is the maximum). The method, boiled down: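 HepG2 cells transiently transfected with multiple reporter units expressing chimeric RARα-GAL4 fusion, with GAL4-UAS-driven reporters. After 24 h compound exposure, reporter mRNA induction quantified by RT-PCR and capillary electrophoresis with fluorescent labeling; gain-of-signal fitted relative to DMSO control.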
Sequence of Retinoic acid receptor alpha (Homo sapiens) (P10276 whole entry, looked up, the tested form may be a part): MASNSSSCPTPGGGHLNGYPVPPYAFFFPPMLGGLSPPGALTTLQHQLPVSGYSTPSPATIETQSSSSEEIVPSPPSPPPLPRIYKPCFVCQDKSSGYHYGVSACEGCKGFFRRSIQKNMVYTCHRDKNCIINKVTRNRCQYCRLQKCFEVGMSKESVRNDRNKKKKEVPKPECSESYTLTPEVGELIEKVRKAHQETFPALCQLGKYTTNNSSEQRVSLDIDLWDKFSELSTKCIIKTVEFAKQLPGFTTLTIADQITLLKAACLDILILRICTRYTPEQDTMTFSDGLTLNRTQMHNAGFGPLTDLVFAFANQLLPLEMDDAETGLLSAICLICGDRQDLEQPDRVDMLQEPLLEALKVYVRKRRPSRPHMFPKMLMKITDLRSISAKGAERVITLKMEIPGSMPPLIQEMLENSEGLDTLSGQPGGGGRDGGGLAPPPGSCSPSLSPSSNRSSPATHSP

A short description of experiment [11]: ATG_Oct_MLP_CIS: Attagene CIS-FACTORIAL HepG2 Assay for human Octamer-Binding Transcription Factor (Oct) (AID 2282993). The following applies: HepG2 Attagene cis-factorial Oct reporter, mRNA; actives raise or lower the signal. The method, boiled down: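 Transfected HepG2 cells, 24 h treatment. Reporter mRNA quantified by RT-PCR–capillary electrophoresis; bidirectional fitting against DMSO.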

Experiment [12] deals with Peroxisome proliferator-activated receptor gamma (Homo sapiens) (UniProt P37231). As to the kind of experiment: ATG_PPARg_TRANS: Attagene TRANS-FACTORIAL HepG2 Assay for human Peroxisome Proliferator-activated Receptor-gamma (PPARg) (AID 2283007; active = hit-call score of the fitted dose curve at least 0.9, where 1 is the maximum). The method, boiled down: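 Twenty-four hours after chemical dosing of transiently transfected HepG2 cells, isolated RNA was converted to cDNA, reporter sequences amplified and 6-FAM-labelled, then HpaI-digested and analysed by capillary electrophoresis. Signal increase against DMSO was fitted.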
Sequence of Peroxisome proliferator-activated receptor gamma (Homo sapiens) (P37231 whole entry, looked up): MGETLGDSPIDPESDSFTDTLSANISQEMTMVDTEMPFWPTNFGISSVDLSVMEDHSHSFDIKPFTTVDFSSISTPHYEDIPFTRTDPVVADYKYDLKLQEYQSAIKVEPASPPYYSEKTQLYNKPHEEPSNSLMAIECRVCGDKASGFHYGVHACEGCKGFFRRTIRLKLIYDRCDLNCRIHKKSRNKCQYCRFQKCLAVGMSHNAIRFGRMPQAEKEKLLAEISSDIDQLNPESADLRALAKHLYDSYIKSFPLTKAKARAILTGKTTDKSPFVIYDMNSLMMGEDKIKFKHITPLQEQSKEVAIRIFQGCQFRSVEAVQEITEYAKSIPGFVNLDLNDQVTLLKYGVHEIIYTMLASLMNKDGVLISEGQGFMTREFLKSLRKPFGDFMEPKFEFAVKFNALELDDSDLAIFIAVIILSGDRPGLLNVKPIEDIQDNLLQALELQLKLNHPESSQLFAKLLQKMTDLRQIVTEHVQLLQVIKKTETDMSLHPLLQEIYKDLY

Experiment [13] concerns the target Cellular tumor antigen p53 (Homo sapiens) (UniProt P04637). As to the kind of experiment: ATG_p53_CIS: Attagene CIS-FACTORIAL HepG2 Assay for human p53 Transcription Factor (AID 2282994). The conditions noted are these: HepG2 p53 cis-element reporter, Attagene mRNA; actives raise or lower the signal. The method in brief: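 HepG2 cells transiently transfected with cis-regulated multiple reporter transcription units, dosed 24 h. Reporter mRNA measured by RT-PCR, 6-FAM primer extension, HpaI digestion and capillary electrophoresis; bidirectional fit relative to DMSO.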

Experiment [14] concerns the target human Peroxisome Proliferator-activated Receptor delta (PPARd), PPARD (gene 5467) (UniProt Q03181). As to the kind of experiment: ATG_PPARd_TRANS: Attagene TRANS-FACTORIAL HepG2 Assay for human Peroxisome Proliferator-activated Receptor delta (PPARd) (AID 2283002; active = hit-call score of the fitted dose curve at least 0.9, where 1 is the maximum). The method, boiled down:
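Measured quantity: GAL4-UAS reporter transcript induction in HepG2 after 24 h chemical dosing, with NR-Gal4 chimeras supplied by transient transfection. Detection by RT-PCR and capillary electrophoresis; upward fit against DMSO.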

In experiment [15] the target is human RAR-related Orphan Receptor gamma (RORg), RORC (gene 6097) (UniProt P51449). As to the kind of experiment: ATG_RORg_TRANS: Attagene TRANS-FACTORIAL HepG2 Assay for human RAR-related Orphan Receptor gamma (RORg) (AID 2283011; active = hit-call score of the fitted dose curve at least 0.9, where 1 is the maximum). The method, boiled down:
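Transient MRTU transfection of HepG2 (TRANS format, exogenous NR-Gal4 chimera). 24 h dosing. Total RNA → oligo(dT) RT → PCR → 6-FAM labelling → HpaI cut → CE. Gain vs DMSO.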

The nature of experiment [16]: BSK_3C_uPAR: BioMAP Diversity Plus: 3C Assay for Urokinase-type plasminogen activator receptor (uPAR) Biomarker Activity (AID 2282998). The conditions noted are these: BioMAP 3C HUVEC, uPAR biomarker ELISA; actives raise or lower the signal. The method, boiled down: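 Readout: ELISA for surface uPAR. System: human umbilical vein endothelial primary cells, 24 h after chemical exposure. Analysis: bidirectional fit, DMSO baseline.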
(In an ELISA, binding on a coated surface is turned into a signal by an enzyme label.)

Experiment [17] is described as follows: BSK_3C_VCAM1: BioMAP Diversity Plus: 3C Assay for Vascular cell adhesion molecule 1 (VCAM1) Biomarker Activity (AID 2282999). The following applies: BioMAP 3C HUVEC, VCAM1 ELISA, cytokine-stimulated; actives raise or lower the signal. The method, boiled down: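 Human umbilical vein endothelial cells were dosed with compound for 24 h, after which cell-surface VCAM-1 was quantified by ELISA. Bidirectional curve fitting used DMSO as negative control and activity baseline.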

A short description of experiment [18]: BSK_4H_Eotaxin3: BioMAP Diversity Plus: 4H Assay for Eotaxin 3 Biomarker Activity (AID 2283000).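 Also: CCL26 protein level quantified by ELISA in parallel with SRB cytotoxicity check.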 The conditions noted are these: primary human endothelial cells (HUVEC); actives raise or lower the signal. The method, boiled down: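 Readout is Eotaxin-3 (CCL26) level by ELISA in primary human umbilical vein endothelial cells harvested 24 h after chemical exposure; activity fitted in both directions against DMSO control.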

Read-out in experiment [19]: Intercellular Adhesion Molecule 1 (ICAM1), ICAM1 (gene 3383)
As to the kind of experiment: BSK_3C_ICAM1: BioMAP Diversity Plus: 3C Assay for Intercellular Adhesion Molecule 1 (ICAM1) Biomarker Activity (AID 2283003). The conditions noted are these: primary human endothelial cells (HUVEC); actives raise or lower the signal. The method, boiled down: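 Primary human umbilical vein endothelial cells in the BioMAP 3C system were exposed to chemicals for 24 h, then ICAM-1 was quantified by ELISA. Activity was fitted bidirectionally against the DMSO negative control baseline.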

The nature of experiment [20]: BSK_3C_Proliferation: Cell Proliferation Assessment in the BioMAP Diversity Plus: 3C Assay (AID 2283006). The conditions noted are these: primary human endothelial cells (HUVEC). The method in brief: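 Human umbilical vein endothelial cells were grown sub-confluent and exposed to chemical for 48 h, then fixed with 10% TCA and stained with 0.1% sulforhodamine B; absorbance at 560 nm gave relative cell number, fitted bidirectionally against DMSO baseline.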

Records with an inconclusive call do not appear. Calls of active or inactive are those of the source. The calls were made as follows, unless noted: active = hit-call score of the fitted dose curve at least 0.9, where 1 is the maximum; inactive = score below 0.9.

Sequence of human Retinoic Acid Receptor gamma (RARg), RARG (gene 5916) (P13631 whole entry, looked up, the tested form may be a part): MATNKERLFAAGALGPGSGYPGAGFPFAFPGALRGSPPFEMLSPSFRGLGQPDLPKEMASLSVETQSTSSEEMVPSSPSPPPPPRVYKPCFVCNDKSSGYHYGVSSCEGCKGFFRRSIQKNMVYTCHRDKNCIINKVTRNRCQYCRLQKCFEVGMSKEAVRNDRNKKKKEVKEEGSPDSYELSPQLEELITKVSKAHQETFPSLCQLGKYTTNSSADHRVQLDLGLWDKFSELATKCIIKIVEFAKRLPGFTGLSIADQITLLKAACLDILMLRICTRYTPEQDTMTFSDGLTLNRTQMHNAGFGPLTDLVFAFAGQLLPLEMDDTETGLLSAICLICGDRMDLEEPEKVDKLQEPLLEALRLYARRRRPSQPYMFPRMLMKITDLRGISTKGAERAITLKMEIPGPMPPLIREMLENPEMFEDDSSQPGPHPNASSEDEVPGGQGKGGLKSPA
Sequence of Cellular tumor antigen p53 (Homo sapiens) (P04637 whole entry, looked up): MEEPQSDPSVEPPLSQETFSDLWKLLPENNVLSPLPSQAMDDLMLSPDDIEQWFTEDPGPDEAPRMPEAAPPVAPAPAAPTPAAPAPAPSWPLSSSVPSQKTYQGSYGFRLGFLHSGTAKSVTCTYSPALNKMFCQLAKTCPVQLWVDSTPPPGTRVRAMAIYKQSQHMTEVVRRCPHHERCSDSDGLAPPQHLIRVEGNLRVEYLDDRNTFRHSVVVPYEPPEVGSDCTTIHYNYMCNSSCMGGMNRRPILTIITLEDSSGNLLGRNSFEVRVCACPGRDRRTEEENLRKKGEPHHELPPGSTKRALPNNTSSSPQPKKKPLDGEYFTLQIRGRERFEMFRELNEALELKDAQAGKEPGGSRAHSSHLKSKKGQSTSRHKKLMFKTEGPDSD
Sequence of human Peroxisome Proliferator-activated Receptor alpha (PPARa), PPARA (gene 5465) (Q07869 whole entry, looked up, the tested form may be a part): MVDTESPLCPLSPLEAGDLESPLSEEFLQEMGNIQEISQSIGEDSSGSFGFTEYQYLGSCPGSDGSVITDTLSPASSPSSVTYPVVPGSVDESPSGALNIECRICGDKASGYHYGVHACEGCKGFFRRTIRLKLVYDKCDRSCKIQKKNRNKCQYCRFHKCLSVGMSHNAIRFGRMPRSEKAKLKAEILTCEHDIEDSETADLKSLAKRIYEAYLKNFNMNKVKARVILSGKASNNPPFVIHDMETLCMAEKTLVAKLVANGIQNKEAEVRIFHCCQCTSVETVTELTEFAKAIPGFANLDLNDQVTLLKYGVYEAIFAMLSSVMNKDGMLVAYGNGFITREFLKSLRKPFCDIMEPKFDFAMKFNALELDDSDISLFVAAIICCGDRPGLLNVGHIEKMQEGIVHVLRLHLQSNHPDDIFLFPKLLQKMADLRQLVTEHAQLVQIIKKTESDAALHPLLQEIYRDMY
Sequence of Myc proto-oncogene protein (Homo sapiens) (P01106 whole entry, looked up): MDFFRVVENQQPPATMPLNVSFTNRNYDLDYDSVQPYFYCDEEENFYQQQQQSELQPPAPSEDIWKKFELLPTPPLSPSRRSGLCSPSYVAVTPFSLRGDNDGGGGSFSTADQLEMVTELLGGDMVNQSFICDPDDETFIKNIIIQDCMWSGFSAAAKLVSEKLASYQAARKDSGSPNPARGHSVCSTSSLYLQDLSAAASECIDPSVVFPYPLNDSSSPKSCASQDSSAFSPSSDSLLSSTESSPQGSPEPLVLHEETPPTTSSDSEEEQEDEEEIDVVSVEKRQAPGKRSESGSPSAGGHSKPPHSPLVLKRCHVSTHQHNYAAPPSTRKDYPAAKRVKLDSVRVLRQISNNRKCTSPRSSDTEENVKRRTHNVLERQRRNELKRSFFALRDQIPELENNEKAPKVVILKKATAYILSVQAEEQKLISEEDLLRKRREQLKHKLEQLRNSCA
Sequence of human RAR-related Orphan Receptor gamma (RORg), RORC (gene 6097) (P51449 whole entry, looked up, the tested form may be a part): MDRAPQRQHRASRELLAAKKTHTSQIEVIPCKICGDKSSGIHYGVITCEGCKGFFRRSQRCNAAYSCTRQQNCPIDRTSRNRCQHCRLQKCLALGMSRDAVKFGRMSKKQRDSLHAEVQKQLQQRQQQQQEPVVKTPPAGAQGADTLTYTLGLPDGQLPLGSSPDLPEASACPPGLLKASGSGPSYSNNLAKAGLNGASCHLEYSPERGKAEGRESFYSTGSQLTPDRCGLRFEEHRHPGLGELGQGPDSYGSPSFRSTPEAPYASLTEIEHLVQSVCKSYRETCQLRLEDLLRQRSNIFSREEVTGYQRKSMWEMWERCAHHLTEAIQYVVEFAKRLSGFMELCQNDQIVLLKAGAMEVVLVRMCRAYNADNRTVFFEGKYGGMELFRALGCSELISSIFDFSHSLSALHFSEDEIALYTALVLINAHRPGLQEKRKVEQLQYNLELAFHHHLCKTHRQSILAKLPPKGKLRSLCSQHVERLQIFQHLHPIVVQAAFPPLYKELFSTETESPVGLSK

Consider `CC(C)(C)C1CCCCC1=O` (stereo not given), for which the molecule was called inactive in [1], in [2], in experiment [3], in experiment [4], in experiment [5] and in experiment [6]. Also, the outcome in experiment [7], in experiment [8] and in experiment [9] was inactive.
Regarding `CCCCCCCCCCCCCCCC(=O)OCC`, the molecule was called inactive in experiment [1], in experiment [2], in [3], in experiment [4], in experiment [6] and in [10]. Moreover, the molecule was classed as inactive in [7] and in experiment [8].
Turning to `Nc1ccc(Oc2ccc(N)c(N)c2)cc1`, the result in [1], in experiment [2], in [3], in [11], in experiment [7] and in [8] was inactive. Besides, the AC50 was 30.6 µM (active) in experiment [4] and 60.1 µM (active) in [12].
For `CC(=O)OCC(=O)[C@@]12N=C(C)O[C@@H]1C[C@H]1[C@@H]3CCC4=CC(=O)C=C[C@]4(C)[C@H]3[C@@H](O)C[C@@]12C`, the outcome in experiment [1], in experiment [2], in experiment [3], in experiment [11], in experiment [13] and in experiment [14] was inactive. Also, the call in [12], in experiment [7] and in [15] was inactive.
As to `CC(=O)OCc1ccco1`, the molecule was classed as inactive in experiment [1], in experiment [2], in [3], in experiment [11], in experiment [10] and in experiment [12]. The molecule was classed as inactive in experiment [7], in [9] and in experiment [15]. Moreover, the AC50 in experiment [4] was 45.3 µM (active).
Consider `Oc1ccc(Cl)cc1Cc1cc(Cl)ccc1O`, for which the AC50 in experiment [1] is 5.83 µM (active); in experiment [4], 2.75 µM (active); in experiment [5], 6.86 µM (active); in experiment [7], 2.94 µM (active). Besides, the call in experiment [2], in experiment [3] and in [14] was inactive.
Turning to `O=[N+]([O-])C1(Br)COCOC1`, the outcome in [1], in experiment [2], in experiment [4], in [5], in experiment [6] and in experiment [12] was inactive. In addition, the AC50 in [3] was 51.7 µM (active); in [13], 53.8 µM (active).
As for `CO[Si](OC)(OC)c1ccccc1`, the outcome in [1], in [2], in [3], in experiment [11], in experiment [13] and in [16] was inactive. For the same molecule, the result in experiment [17], in [18], in [19], in experiment [20] and in experiment [7] was inactive.

Broadly, the AC50 is the concentration at which the activity in the assay is half-maximal.
